Screens deposited in PubChem by several laboratories.
Most compounds without a hit are left out; they make up all but 4% or so of the library.
Mtb UGM inh – M. tuberculosis UGM enzyme inhibitors, primary screen, biochemical, fluorescence polarization, single point; purified UGM, fluorescence polarization probe displacement; hit rate 0.06% among 320,000; UDP-galactopyranose mutase (Mycobacterium tuberculosis (strain ATCC 25618 / H37Rv)), …; AID 504406, 2011; inhibition, % at 10 µM; in the data active = inhibition above about 10%, passing the limit was not always enough
RecA splice inh – Mtb RecA intein splicing inhibitors, primary screen, biochemical, fluorescence, HTS; Protein RecA (Mycobacterium tuberculosis (strain ATCC 25618 / H37Rv)), P9WHJ3; hit rate 0.75% among 290,000; inhibition, % (no concentration beside the values); cell-free RecA intein splicing; in the data active = inhibition above about 30%
GDH-TPI counter-1 – GDH-TPI coupling enzyme inhibitors, primary screen, artefact control for M. tuberculosis FBA inhibitor project, biochemical, absorbance, full deck; GDH-TPI coupled enzyme counterscreen, NADH absorbance; inhibition, % at 4.8 µM; hit rate 1.2% among 360,000; in the data active = inhibition above about 30%
FBA Mtb inh – Mtb FBA enzyme inhibitors, primary screen, biochemical, fluorescence, strain H37Rv; Fructose-bisphosphate aldolase (Mycobacterium tuberculosis (strain ATCC 25618 / H37Rv)), …; purified M. tuberculosis FBA, fluorescence read-out; inhibition, % at 1 µM; hit rate 2.3% among 360,000; AID 588726, 2011
Rv3671c protease – Rv3671c serine protease inhibitors, primary screen, biochemical, fluorescence polarization, M. tuberculosis H37Rv. P9WHR9. inhibition, % at 5.96 µM. hit rate 0.048% among 320,000; in the data active = inhibition above about 38%;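 note: extracellular domain of Rv3671c used as enzyme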
Target sequence (P9WHR9 whole entry, looked up, the tested form may be a part): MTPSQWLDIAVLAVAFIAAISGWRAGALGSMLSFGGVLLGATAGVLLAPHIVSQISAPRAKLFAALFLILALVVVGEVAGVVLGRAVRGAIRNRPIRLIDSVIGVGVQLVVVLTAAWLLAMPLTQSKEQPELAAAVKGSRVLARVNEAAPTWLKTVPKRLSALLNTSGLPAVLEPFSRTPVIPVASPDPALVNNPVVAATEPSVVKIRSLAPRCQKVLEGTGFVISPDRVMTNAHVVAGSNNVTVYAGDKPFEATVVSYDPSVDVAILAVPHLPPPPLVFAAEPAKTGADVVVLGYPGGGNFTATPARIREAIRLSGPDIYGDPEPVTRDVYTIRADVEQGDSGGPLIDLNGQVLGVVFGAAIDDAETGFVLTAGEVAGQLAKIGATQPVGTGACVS
Mtb betalactam – beta-lactam sensitization of Mtb H37Rv, H37Rv. AID 434955, 2010. inhibition, % at 25 µM. hit rate 0.27% among 330,000. M. tuberculosis H37Rv growth with meropenem, percent inhibition; call rule not given here;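 note: growth measured after seven days incubation then overnight dye step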
Mtb FBA inh conf – M. tuberculosis aldolase blockers, biochemical, fluorescence, strain H37Rv, confirmation | shares compounds with FBA Mtb inh | purified M. tuberculosis FBA, fluorescence read-out | inhibition, % at 1 µM | hit rate 78% among 5,600 | AID 651616, 2012
GDH-TPI counter-2 – GDH-TPI coupling enzyme inhibitors, artefact control for M. tuberculosis FBA inhibitor project, biochemical, fluorescence, high throughput; GDH-TPI coupled enzyme counterscreen; AID 652141, 2013; hit rate 81% among 5,600; inhibition, % at 1 µM; shares compounds with FBA Mtb inh; in the data active = inhibition above about 10%
Of the large screens only hits and unclear results are named; the others gave an inactive call (follow-up assays come after a bar, where shown). Cut-off read from the data, not from the text of the source, unless noted: active = inhibition above about 27%; inactive = the rest.

CN(C)c1ccc(-c2ccnc3c2CC(C)(C(=O)NCc2ccc(F)c(F)c2)O3)cc1 (stereo not given)	FBA Mtb inh 44 (no result: Mtb UGM inh, RecA splice inh, Rv3671c protease, Mtb betalactam) | Mtb FBA inh conf 103 | GDH-TPI counter-2 78
COc1ccc(NC(=O)COC(=O)CCNC(=O)c2ccco2)cc1Cl	none (no result: RecA splice inh)
CC(=O)Nc1ccc(S(=O)(=O)NCCC(=O)NNC(=O)c2ccccc2O)cc1	none (no result: RecA splice inh)
Cc1ccc(NC(=S)N/N=C/c2c(Cl)cccc2Cl)c(C)c1	none
CCc1ccc(NC(=O)/C(C#N)=C\c2ccc(OC)c(C(=O)O)c2)cc1	none
CC(C)c1nc2oc3c(=O)[nH]cnc3c2c2c1COC(C)(C)C2	FBA Mtb inh 44 | Mtb FBA inh conf 196 | GDH-TPI counter-2 182
O=c1nc2n(CCO)c3ccccc3cc-2c(=O)[nH]1	FBA Mtb inh 96 (no result: Mtb UGM inh, RecA splice inh, Rv3671c protease, Mtb betalactam) | Mtb FBA inh conf 77 | GDH-TPI counter-2 56
Cc1cc(OCC(=O)NCCCn2ccnc2)c2c(C)cc(=O)oc2c1	FBA Mtb inh 78 | Mtb FBA inh conf 108 | GDH-TPI counter-2 74
COc1ccc2c(C)c(CC(=O)N3CCN(C(=O)C4COc5ccccc5O4)CC3)c(=O)oc2c1C (stereo not given)	FBA Mtb inh 78.4 | Mtb FBA inh conf 162.4 | GDH-TPI counter-2 131.3
CN1c2ccccc2Oc2nnc(Cl)cc21	FBA Mtb inh 28.1 | Mtb FBA inh conf 50.5 | GDH-TPI counter-2 37.6
CC(C)N(C(=O)COC(=O)CCC(=O)c1cccs1)c1ccccc1	none (no result: RecA splice inh)
Cc1cc(C)c(S(=O)(=O)N2CCN(c3ccccc3)CC2)c(C)c1	none (no result: RecA splice inh)
Cc1[nH]n2c(=O)c3c(nc2c1-c1cccc2ccccc12)CCC3	FBA Mtb inh 51 | Mtb FBA inh conf 132 | GDH-TPI counter-2 96
C[C@@H](NC(=O)c1cc2c([nH]c3ccccc32)c(-c2ccccc2)n1)C(=O)O	FBA Mtb inh 29 | Mtb FBA inh conf 71 | GDH-TPI counter-2 61
CCOC(=O)c1nc2sc3c(c2c(=O)[nH]1)CCC(C)C3 (stereo not given)	FBA Mtb inh 101.0 | Mtb FBA inh conf 74.0 | GDH-TPI counter-2 57.4
CC(=O)Nc1cccc(C(=O)OCC(=O)N2CCC(c3ccccc3)=N2)c1	none
Cc1cc(C)c2nc(-c3ccccn3)cc(C(=O)NCc3cc(C)n(C)n3)c2c1	FBA Mtb inh 75.5 | Mtb FBA inh conf 67.6 | GDH-TPI counter-2 52.8
COc1ccccc1C(=O)NN(C)C1=NS(=O)(=O)c2ccccc21	none
CC1=CC2=NC(=O)CC(C)(C(=O)N(CC(=O)NC(C)(C)C)Cc3cccs3)N2C=C1 (stereo not given)	FBA Mtb inh 101 | Mtb FBA inh conf 149 | GDH-TPI counter-2 125
CC(C)Nc1ncnc2[nH]ncc12	none (no result: Mtb UGM inh, RecA splice inh, Rv3671c protease, Mtb betalactam)
CCCc1cc(=O)oc2cc(C)cc(OCC(=O)NCCCn3ccnc3)c12	FBA Mtb inh 57 | Mtb FBA inh conf 88 | GDH-TPI counter-2 65
COc1ccc2oc(C(=O)OCC(=O)N(C)Cc3ccccc3)c(C)c2c1	FBA Mtb inh 31 | Mtb FBA inh conf 158 | GDH-TPI counter-2 168
CC1CCN(C(=O)COC(=O)c2ccccc2NC(=O)c2ccco2)CC1	none
Cc1ccc(C(=O)NCC(=O)OCc2nnc(-c3ccc([N+](=O)[O-])cc3)o2)s1	none (no result: RecA splice inh)
Cc1cccc(-c2cc(NCCc3cccnc3)n3nccc3n2)c1	FBA Mtb inh 32 (no result: Mtb UGM inh, RecA splice inh, Rv3671c protease, Mtb betalactam) | Mtb FBA inh conf 46 | GDH-TPI counter-2 35
CN1CCCC(OC(=O)c2ccc(S(=O)(=O)N(C)C)cc2)C1 (stereo not given)	none
CC(/C=C1\SC(=S)N(CCCC(=O)Nc2ccc(C(=O)O)c(O)c2)C1=O)=C\c1ccccc1	none (no result: GDH-TPI counter-1, FBA Mtb inh)
COC(=O)CSc1nc(-c2cccs2)ccc1C#N	FBA Mtb inh 71 | Mtb FBA inh conf active | GDH-TPI counter-2 active
